In PubChem BioAssay AID1259418 (Broad Institute, 2018):
Out of some 3,400 compounds screened, about 840 (25%) were called active. Not shown: some 11% with an inconclusive outcome. Only a sample is shown. Results with a measured potency or affinity are listed apart. A number with no mark means an inactive call.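 Rule for the calls: active = fitted half-maximal concentration of signal decrease at or below twice the sample's top tested concentration; inconclusive = flat curve between -70 and -30 percent, or poor fit; inactive = flat within 30 percent, signal rise, or potency above limit.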

experiment: T. gondii growth inhibition with IFN-gamma, dose response, cell-based, ME49Luc, HeLa, luciferase, 72 h (AID 1259418); settings: T. gondii ME49Luc in IFN-y HeLa, stronger effect = lower value, -100% = high-dose IFN-γ control wells; at 19.5 µM unless noted

SMILES	max activity
CCOC(=O)CSC1=Nc2ccccc2C2=NC(CCC(=O)NCc3ccccc3OC)C(=O)N12 (configuration not stated)	28.4% [at 1.35 µM]
CC(C)N1CCC2(CC1)CC(COCC1CC1)N(c1ncccn1)C2 (configuration not stated)	22.4%
O=C(CCC1CCCC1)N1CCC2(CC1)Nc1cc(F)ccc1-n1cccc12	4.37%
CC(C)[C@H](CO)Nc1nc(Nc2ccc(C(=O)O)c(Cl)c2)c2ncn(C(C)C)c2n1	10.1% [at 10 µM]
Cc1nc(-c2ccc(F)cc2)sc1-c1ccc(SCc2ccc(Br)cc2)nn1	10.9% [at 1.35 µM]
COCC(=O)N1CCC2(CC1)Nc1ccc(C)c(C)c1-n1cccc12	4.86% [at 10 µM]
CCc1nc(OCC(=O)Nc2ccc(Cl)c(C(F)(F)F)c2)c2ccccc2n1	33.2% [at 2.6 µM]
CN(C)CCN1CCOCC2(CCCN(C(=O)c3ccc4cc[nH]c4c3)C2)C1 (configuration not stated)	32.3%
Cc1cc(N2CCOCC2)nc2ccc(NC(=O)c3cc4ccccc4[nH]3)cc12	9.53% [at 0.16 µM]
COc1ccc(NC(=O)N2CCN(Cc3nc(-c4ccccc4C)oc3C)CC2)cc1	6.09% [at 0.16 µM]
O=C(NC1CCC12CCN(Cc1ccoc1)CC2)c1cnccn1 (configuration not stated)	54.2%
Cc1cc(C)c2c(=O)n(Cc3nc(-c4ccc(Cl)cc4)oc3C)c(=O)n(-c3ccccc3)c2n1	-16.5%
Cc1cc(C)c2c(=O)n(Cc3nc(-c4ccccc4)oc3C)c(=O)n(-c3ccccc3)c2n1	11.1% [at 0.35 µM]
O=C(NC1CCCC1)[C@H]1[C@H](CO)[C@H]2Cn3c(ccc(C4=CCCCC4)c3=O)[C@@H]1N2CC1CC1	28.5% [at 10 µM]
COc1ccccc1-c1nc(CSc2nc3c(c(=O)[nH]2)CN(Cc2ccccc2)CC3)c(C)o1	31.5%
COCC1CN(C(=O)Cc2ccsc2)Cc2nccn2C1 (configuration not stated)	35.1%
COCCCNc1ncnc2c1cnn2-c1ccc(C)cc1C	11.9% [at 0.16 µM]
Cc1ccc(-n2ncc3c(NC(C)(C)C)ncnc32)c(C)c1	53.9%
Cc1ccc(Nc2ncnc3c2cnn3-c2ccc(C)cc2C)cc1	16.5% [at 1.35 µM]
CCCCc1ccc(Nc2ncnc3c2cnn3-c2cccc(C)c2)cc1	13.1% [at 5 µM]
CCOc1ccc(-c2nc3c(s2)CN(C(=O)Nc2ccccc2CC)CC3)cc1	124%
Cc1oc(-c2cccc(Cl)c2)nc1CN1CCc2c(sc3c2CCCC3)C1c1ccccc1 (configuration not stated)	20.4%
COc1ccc(N2CC(NC(=O)C(=O)c3c(C)[nH]c4ccccc34)CC2=O)cc1 (configuration not stated)	15.6% [at 2.6 µM]
COc1ccc(CC(=O)N2CCC[C@@H]2C(=O)NCCc2csc(-c3ccccc3)n2)cc1Cl	18.7% [at 5 µM]
Cc1nc(-c2ccc(F)cc2)sc1-c1ccc(SCc2cccc(F)c2)nn1	25.1%
CC(C)c1ccc(S(=O)(=O)N2CCC3(CC2)NCCN=C3NCc2cccc(F)c2)cc1	-18.4%

SMILES	max activity
CC(C)c1ccc(S(=O)(=O)N2CCC3(CC2)NCCN=C3NCc2ccccc2)cc1	-31.9%
COc1ccc(C2=NC3(CCN(CC(=O)Nc4ccccc4F)CC3)NC2=O)cc1	-25.6% [at 0.35 µM]
Cn1nnc2c(NCCc3c[nH]c4ccccc34)ncnc21	6.96% [at 0.35 µM]
CCc1c(C)sc2c1CCN(Cc1nc(-c3ccc(OC)cc3)oc1C)C2c1ccccc1 (configuration not stated)	15.1% [at 5 µM]
N#Cc1cccc(-c2ccc(C3[C@@H]4CN(C(=O)Nc5ccc(C(F)(F)F)cc5)C[C@H]3N4)cc2)c1 (some centres not stated)	16.9% [at 10 µM]
Clc1cccc(CSc2nc(NC3CCCCC3)c3ccccc3n2)c1	11% [at 10 µM]
CCc1onc(C)c1C1CCCN1Cc1cn(C)c2ccc(OC)cc12 (configuration not stated)	9.05% [at 0.68 µM]
CCc1ccc(CNc2nc(-c3ccc(Cl)cc3)nc3ccccc23)cc1	24.5%
Fc1ccc(CNc2nc(-c3ccc(Cl)cc3)nc3ccccc23)cc1	7.26%
COc1ccc(-c2nc(NCc3ccc(Cl)cc3)c3ccccc3n2)cc1	-9.43% [at 0.35 µM]
COc1ccc(-c2nc(NCCc3ccc(C)cc3)c3ccccc3n2)cc1	14.1% [at 0.16 µM]
COc1ccc(-c2nc(NCc3ccc4c(c3)OCO4)c3ccccc3n2)cc1	-12% [at 1.35 µM]
COc1ccc(-c2nc(NCCc3ccc(Cl)cc3)c3ccccc3n2)cc1	25.9% [at 0.16 µM]
CCC(C(=O)N1CSC[C@@H]1C(=O)NCCc1csc(-c2ccccc2)n1)c1ccccc1 (some centres not stated)	16.6% [at 5 µM]
COc1cccc(-c2nc3c(s2)CN(C(=O)Nc2ccccc2C)CC3)c1	59.1%
CCCCOCCOCCOCc1cc2c(cc1CCC)OCO2	17.6%
COc1ccc(-c2nc(Nc3cccc(C)c3)c3ccccc3n2)cc1	-18.2% [at 0.16 µM]
CCc1nc(OCC(=O)NCc2ccc(OC)cc2)c2ccccc2n1	25.3%
C/C=C/c1ccc([C@H]2[C@H](CO)N3C(=O)CN(C(=O)NC4CCCCC4)C[C@@H]23)cc1	19.7%
O=C(Cc1cccnc1)N1CC(=O)N2[C@H](CO)[C@H](c3ccc(/C=C/c4ccccc4)cc3)[C@@H]2C1	20.1% [at 10 µM]
O=C(Cc1cccnc1)N1CC(=O)N2[C@H](CO)[C@@H](c3ccc(/C=C/c4ccccc4)cc3)[C@H]2C1	9.82% [at 10 µM]
CC(C)C#Cc1ccc([C@@H]2[C@@H](CO)N3C(=O)CN(C(=O)NC4CCCC4)C[C@H]23)cc1	19% [at 10 µM]
CCc1ccc2c(c1)cc(S(=O)(=O)c1ccccc1)c(=O)n2CC(=O)NCCC1=CCCCC1	-4.67% [at 2.6 µM]
Cc1nc(OCC(=O)NCc2ccc(F)cc2)c2ccccc2n1	25% [at 10 µM]
CCc1nc(OCC(=O)Nc2ccc(OC)cc2)c2ccccc2n1	-14.2%
CC(=O)N1CCN(C(C)C)C(c2nnc3ccc(C(=O)N4CCCC4)cn23)C1 (configuration not stated)	43.3%

SMILES	max activity
COc1ccc(-c2ccc([C@@H]3[C@@H](CO)N4C(=O)CN(Cc5ccccc5)C[C@H]34)cc2)cc1	18% [at 10 µM]
COc1ccc(-c2ccc([C@@H]3[C@@H](CO)N4C(=O)CN(Cc5ccccc5)C[C@@H]34)cc2)cc1	9.38% [at 5 µM]
COCC(=O)N1CC(=O)N2[C@H](CO)[C@@H](c3ccc(-c4ccncc4)cc3)[C@H]2C1	45.2%
COCC(=O)N1CC(=O)N2[C@H](CO)[C@@H](c3ccc(-c4ccccc4F)cc3)[C@H]2C1	43.4%
Cc1ccc(CNC(=O)Cn2c(=O)c(S(=O)(=O)c3ccccc3)cc3ccccc32)cc1	11% [at 0.16 µM]
Cc1ccc2[nH]c(C(=O)N3CCN(c4ccccn4)CC3)c(NC(=O)c3ccc(Cl)cc3)c2c1	30.8% [at 10 µM]
COCC(=O)Nc1ccc(-c2nc(-c3ccc(C)cc3C)co2)cc1	13.9% [at 0.16 µM]
O=C(c1ccccc1F)N1CCC2(CC1)Nc1cc(F)ccc1-n1cccc12	-7.85% [at 2.6 µM]
CCCCC(=O)Nc1ccc(-c2nc(-c3ccccc3)co2)cc1	9.5% [at 10 µM]
COCCCN1CCc2nc(SCc3nc(-c4ccc(OC)cc4)oc3C)[nH]c(=O)c2C1	25.5% [at 0.16 µM]
Cc1nc(CCNC(=O)C2CCN(S(=O)(=O)c3ccc(F)c(Cl)c3)CC2)cs1	8.69% [at 5 µM]
Cc1ccc(-c2coc(-c3ccc(NC(=O)Nc4cccc(Cl)c4)cc3)n2)cc1	13.6% [at 2.6 µM]
COc1ccc(-c2cc(C(=O)Nc3ccc4c(c3)CCC(=O)N4)c3ccccc3n2)cc1	13.4% [at 5 µM]
Cc1oc(-c2ccccc2)nc1Cn1nnc(-c2nc(-c3cccc(Cl)c3)no2)c1C	-9.25% [at 5 µM]
COc1ccc2[nH]cc(CCNC(=O)c3sc4ncnc(N(C)C5CCCCC5)c4c3C)c2c1	9.31% [at 5 µM]
Cc1ccc(-c2coc(-c3ccc(NC(=O)Nc4ccc(F)cc4F)cc3)n2)c(C)c1	9.31% [at 0.68 µM]
COc1ccc(Cl)cc1NC(=O)Nc1ccc(-c2nc(-c3ccccc3)co2)cc1	-16.1% [at 0.68 µM]
COc1ccccc1CNC(=O)CCC1N=C2c3ccccc3N=C(SCc3ccccc3Cl)N2C1=O (configuration not stated)	-11% [at 0.35 µM]
COc1ccccc1CNC(=O)CC1N=C2c3ccccc3N=C(SCc3cc(=O)n4ccccc4n3)N2C1=O (configuration not stated)	17.5% [at 0.16 µM]
O=C(CCC1N=C2c3ccccc3N=C(SCc3ccccc3F)N2C1=O)NCc1ccco1 (configuration not stated)	61.5% [at 10 µM]
O=C(CCC1N=C2c3ccccc3N=C(SCc3ccccc3Cl)N2C1=O)NCc1cccs1 (configuration not stated)	20.4% [at 5 µM]
COc1ccc(CNC(=O)CC2N=C3c4ccccc4N=C(SCc4ccccc4Cl)N3C2=O)cc1 (configuration not stated)	18.1% [at 0.68 µM]
COc1ccccc1CNC(=O)CCC1N=C2c3ccccc3N=C(SCc3ccccc3F)N2C1=O (configuration not stated)	8.88%
COc1ccc(CNC(=O)CC2N=C3c4ccccc4N=C(SCc4cc(=O)n5cc(Cl)ccc5n4)N3C2=O)cc1 (configuration not stated)	-22.2%
COc1ccccc1CNC(=O)CC1N=C2c3ccccc3N=C(SCc3ccc(Cl)cc3)N2C1=O (configuration not stated)	28% [at 5 µM]
